UHRF1 MBD2 ctr = UHRF1 methyl-DNA binding inhibition; Q96T88; UHRF1 binding to methylated oligo, TR-FRET; inhibition, % at 4.4 µM; actives 0.75% (n = 370,000); in the data active = inhibition above about 21%;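 also: UHRF1 SRA domain binding a hemimethylated CpG hairpin DNA probe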
LEDGF integ inh = blocks HIV-1 LEDGF/p75-dependent DNA integration; inhibition, % at 3.7 µM; TR-FRET IN-LEDGF/p75 DNA integration, Eu/Cy5; actives 0.64% (n = 370,000); AID 743269;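 active = inhibition above the screen-wide mean plus 3 SD, cut at about 13% in these data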;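 also: signal is the Cy5 over europium emission ratio at 671 and 618 nm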
proKLK7 act = activators of human kallikrein-7 zymogen; P49862; purified proKLK7, EDANS-DABCYL substrate fluorescence; 100% is mature enzyme control, 0% vehicle; activation, % at 7 µM; actives 0.9% (n = 370,000); AID 652039;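 active = activation above the mean of all tested compounds plus 3 SD, computed per campaign excluding outliers beyond control limits, cut at about 13% in these data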
Neddylation inh = inhibitors of human cullin neddylation. calls only at 25 µM. TR-FRET cullin neddylation, biochemical. P61081+Q13564. actives 0.58% (n = 360,000); in the data active = inhibition above about 36%
MBD2 inh = blocks human MBD2 binding to methylated DNA; TR-FRET, MBD2 binding to methylated oligonucleotide; Q9UBB5; actives 0.31% (n = 370,000); inhibition, % at 4.4 µM; AID 686964; in the data active = inhibition above about 13%
Rin1 Abl inh = inhibitors of human Rin1-Abl protein interaction; P00519+Q13671; TR-FRET Rin1/Abl binding, biochemical; inhibition, % at 7.35 µM; actives 0.4% (n = 360,000); in the data active = inhibition above about 5%, passing the limit was not always enough
Target sequence (P00519 whole entry, looked up): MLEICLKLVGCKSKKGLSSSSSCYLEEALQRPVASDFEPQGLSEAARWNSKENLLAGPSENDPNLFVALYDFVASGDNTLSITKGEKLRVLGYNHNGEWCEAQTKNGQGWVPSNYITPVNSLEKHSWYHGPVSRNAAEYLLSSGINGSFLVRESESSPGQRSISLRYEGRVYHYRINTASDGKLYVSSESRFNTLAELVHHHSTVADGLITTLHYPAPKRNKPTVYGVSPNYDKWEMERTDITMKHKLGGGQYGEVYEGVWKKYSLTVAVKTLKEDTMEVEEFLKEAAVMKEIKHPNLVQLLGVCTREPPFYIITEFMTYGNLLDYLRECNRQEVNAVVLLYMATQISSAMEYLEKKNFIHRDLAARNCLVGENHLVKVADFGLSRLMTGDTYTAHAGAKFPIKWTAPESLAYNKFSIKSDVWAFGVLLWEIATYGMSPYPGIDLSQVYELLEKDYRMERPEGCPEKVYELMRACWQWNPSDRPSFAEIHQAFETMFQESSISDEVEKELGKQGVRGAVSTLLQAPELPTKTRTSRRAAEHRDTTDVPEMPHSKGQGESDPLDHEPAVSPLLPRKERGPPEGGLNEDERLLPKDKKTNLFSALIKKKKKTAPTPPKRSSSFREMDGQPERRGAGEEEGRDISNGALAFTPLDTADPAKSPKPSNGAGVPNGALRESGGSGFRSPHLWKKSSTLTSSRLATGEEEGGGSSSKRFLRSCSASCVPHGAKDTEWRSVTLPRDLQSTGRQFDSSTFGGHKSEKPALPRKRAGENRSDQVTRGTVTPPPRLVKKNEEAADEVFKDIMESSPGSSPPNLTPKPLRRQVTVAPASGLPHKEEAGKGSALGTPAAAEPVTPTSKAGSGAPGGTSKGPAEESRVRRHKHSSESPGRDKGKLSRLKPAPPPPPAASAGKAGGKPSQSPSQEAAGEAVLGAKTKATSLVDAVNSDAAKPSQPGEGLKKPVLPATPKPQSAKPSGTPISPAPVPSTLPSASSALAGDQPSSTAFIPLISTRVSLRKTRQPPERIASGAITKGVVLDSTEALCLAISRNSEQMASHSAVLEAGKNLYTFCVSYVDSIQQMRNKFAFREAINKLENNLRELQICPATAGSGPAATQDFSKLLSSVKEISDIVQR
Target sequence (Q13671 whole entry, looked up): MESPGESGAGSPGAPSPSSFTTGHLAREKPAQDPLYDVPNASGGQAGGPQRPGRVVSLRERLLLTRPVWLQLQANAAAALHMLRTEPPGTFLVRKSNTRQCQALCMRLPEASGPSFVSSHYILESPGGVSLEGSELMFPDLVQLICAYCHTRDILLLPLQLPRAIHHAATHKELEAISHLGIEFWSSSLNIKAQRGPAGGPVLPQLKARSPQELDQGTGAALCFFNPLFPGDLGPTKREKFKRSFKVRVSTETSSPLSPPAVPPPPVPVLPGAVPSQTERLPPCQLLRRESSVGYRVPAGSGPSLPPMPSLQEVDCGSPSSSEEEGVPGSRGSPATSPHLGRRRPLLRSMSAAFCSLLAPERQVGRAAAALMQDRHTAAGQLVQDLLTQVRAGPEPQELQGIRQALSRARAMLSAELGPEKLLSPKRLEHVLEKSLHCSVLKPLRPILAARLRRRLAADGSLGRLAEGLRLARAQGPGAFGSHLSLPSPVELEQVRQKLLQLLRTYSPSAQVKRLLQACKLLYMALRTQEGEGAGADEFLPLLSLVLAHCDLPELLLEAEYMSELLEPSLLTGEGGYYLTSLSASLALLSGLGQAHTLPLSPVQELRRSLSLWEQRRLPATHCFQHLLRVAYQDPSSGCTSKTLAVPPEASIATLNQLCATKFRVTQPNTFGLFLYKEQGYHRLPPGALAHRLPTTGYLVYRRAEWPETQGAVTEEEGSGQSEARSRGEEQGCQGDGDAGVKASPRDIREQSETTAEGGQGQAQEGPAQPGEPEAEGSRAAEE
IN multimer act = activates HIV-1 integrase multimerization in LEDGF counter-screen; shares compounds with LEDGF integ inh; actives 17% (n = 2,000); activation, % at 7.7 µM; AID 1053131; TR-FRET HIV-1 integrase multimerization, biochemical; in the data active = activation above about 8.9%
TR-FRET interf = optically interferes with TR-FRET readout in LEDGF counter-screen; shares compounds with LEDGF integ inh; TR-FRET optical interference counterscreen, HIV-1 IN multimerization; inhibition, % at 7.7 µM; 2,000 tested, under 10 active;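 active = inhibition above the mean over all tested compounds plus 3 SD, which no compound reached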
LEDGF integ conf = LEDGF/p75-dependent HIV-1 integration inhibition, confirmation. actives 36% (n = 2,000). TR-FRET LEDGF/p75-dependent HIV-1 integration, biochemical. AID 1053136. inhibition, % at 3.7 µM. shares compounds with LEDGF integ inh; in the data active = inhibition above about 14%
Each line names hits and unclear results; the compound was inactive in the other large screens (follow-up assays come after a bar, where shown). An excerpt weighted towards active compounds, which were near 3.1% of everything screened.

COc1cccc(/C=N/Nc2nnc(C)n2N)c1O	LEDGF integ inh 48 | IN multimer act inactive | TR-FRET interf inactive | LEDGF integ conf inactive
Cc1ccc(/C=c2\s/c(=C(/C#N)C(=O)N3CCCC3)n(Cc3ccco3)c2=O)s1	LEDGF integ inh 14 | IN multimer act inactive | TR-FRET interf inactive | LEDGF integ conf inactive
O=C(O)COCC(=O)N1CCCN(c2nccc(C(F)(F)F)n2)CC1	none (no result: UHRF1 MBD2 ctr, LEDGF integ inh, proKLK7 act, MBD2 inh)
CCOCCCNC(=O)Cn1nc(Cc2ccncc2)c2ccccc2c1=O	none
O=C1C=C(Nc2ccc(O)cc2)C(=O)c2ccccc21	none
CC(C)c1ccccc1NC(=O)CN1C(=O)c2ccccc2C1=O	LEDGF integ inh 73 | IN multimer act inactive | TR-FRET interf inactive | LEDGF integ conf inactive
Nc1c(C(=O)N/N=C/c2cccnc2)oc2nc(-c3ccco3)cc(-c3ccco3)c12	LEDGF integ inh 53 | IN multimer act 40 | TR-FRET interf inactive | LEDGF integ conf 91
COc1ccc(C(=O)NC(=S)N2CCN(C)CC2)cc1Br	none
COc1ccccc1CNc1nc(NCc2ccccc2OC)c2sccc2n1	none
COc1ccccc1OCC(=O)OCC(=O)NCCN1C(=O)CSC1=O	none
Oc1ccc(C=Nc2cccc3ncccc23)c(O)c1	LEDGF integ inh 16.0 | IN multimer act 16.8 | TR-FRET interf inactive | LEDGF integ conf 22.1
CCOC(=O)c1ccccc1NC(=O)CSc1nc(N)cc(=O)[nH]1	none
COc1cnc(SCc2c(Cl)cccc2Cl)nc1Cl	none
CC(=O)N(/N=C1\Sc2ccccc2C1=O)c1ccccc1C	LEDGF integ inh 34 | IN multimer act inactive | TR-FRET interf inactive | LEDGF integ conf 44
CC1(C)Oc2ccc3ccc(=O)oc3c2[C@@H](O)[C@H]1O	none (not shown: Neddylation inh)
O=C(Nc1cccs1)Nc1ccccc1Cl	LEDGF integ inh 15 | IN multimer act inactive | TR-FRET interf inactive | LEDGF integ conf inactive
Cn1/c(=N/NC(=O)c2ccccc2Br)sc2ccccc21	none
COc1ccc(/C=N/Nc2nncn2N)cc1Br	LEDGF integ inh 70.3 | IN multimer act inactive | TR-FRET interf inactive | LEDGF integ conf inactive
N#CCC1(O)C(=O)N(Cc2ccccc2)c2ccccc21 (configuration not stated)	LEDGF integ inh 76.1 (no result: Rin1 Abl inh) | IN multimer act inactive | TR-FRET interf inactive | LEDGF integ conf inactive
O=C(Cn1nnc(-c2ccccc2Cl)n1)NCc1ccc2c(c1)OCO2	none
NS(=O)(=O)c1ccc(O)c(N2C(=O)c3cccc4c(C(=O)O)ccc(c34)C2=O)c1	none
Cn1c(=O)oc2ccc(S(=O)(=O)Nc3ccc(Cl)cc3[N+](=O)[O-])cc21	none (no result: Neddylation inh, Rin1 Abl inh)
COc1ccccc1CCC(=O)OCC(=O)Nc1ccc(C(N)=O)cc1	none
CCNc1ccc(Br)cc(C(=O)/C=C/c2ccc3c(c2)OCO3)c1=O	LEDGF integ inh 23 | IN multimer act inactive | TR-FRET interf inactive | LEDGF integ conf 41
CC(OC(=O)c1ccc(Cl)nc1)C(=O)NCc1ccc2c(c1)OCO2 (configuration not stated)	none
CCCCCCCn1c(NC(=O)CC)nc2ccccc21	LEDGF integ inh 23 | IN multimer act inactive | TR-FRET interf inactive | LEDGF integ conf 31
C(=NN=C(NN=Cc1cccs1)NN=Cc1cccs1)c1cccs1	LEDGF integ inh 34.0 | IN multimer act inactive | TR-FRET interf inactive | LEDGF integ conf inactive
O=C1C(=Cc2ccco2)C(=O)c2ccccc21	LEDGF integ inh 14.5 | IN multimer act inactive | TR-FRET interf inactive | LEDGF integ conf inactive
NCCN1CCN(CC(=O)N2c3ccccc3C(=O)Nc3cccnc32)CC1	none
Cc1cc(O)c(C=Nc2ccc(N3CCOCC3)cc2)c(C)c1Cl	none
O=C1c2cccc(Sc3ccccc3)c2C(=O)c2c(Sc3ccccc3)cccc21	UHRF1 MBD2 ctr 24, LEDGF integ inh 14 | IN multimer act inactive | TR-FRET interf inactive | LEDGF integ conf inactive
COC(=O)[C@H](CC(C)C)N(CCCc1cn(Cc2ccc(C)cc2)nn1)S(=O)(=O)c1ccccc1Br	none (no result: Neddylation inh, Rin1 Abl inh)
CC(=O)C1=C(C)N(Cc2ccc(F)cc2)C(=S)NC1c1cccc(Cl)c1 (configuration not stated)	none (no result: Neddylation inh, Rin1 Abl inh)
O=CNc1cc(-c2ccoc2)cn2c(-c3ccc(F)cc3)cnc12	LEDGF integ inh 14 | IN multimer act inactive | TR-FRET interf inactive | LEDGF integ conf inactive
COc1ccc(CNC(=O)CN(CCC(C)C)S(=O)(=O)c2ccc3c(c2)OCCO3)cc1	LEDGF integ inh 23 | IN multimer act inactive | TR-FRET interf inactive | LEDGF integ conf inactive
COc1ccc(NC(=O)Cn2c(=O)oc3cc(Cl)ccc32)c(OC)c1	none
CCCCC(=O)Nc1cc(C)c(NC(=O)c2ccco2)cn1	LEDGF integ inh 27 | IN multimer act inactive | TR-FRET interf inactive | LEDGF integ conf inactive
CC1=CC(C)(C)NC(=S)N1c1ccc(C)cc1	LEDGF integ inh 21 | IN multimer act inactive | TR-FRET interf inactive | LEDGF integ conf inactive
CCOC(=O)c1ccc(NC(=S)NCC(O)c2ccccc2)cc1 (configuration not stated)	none
COc1ccc(S(=O)(=O)N2CCCCCC2)cc1NC(=O)CN(C)Cc1ccc2c(c1)OCO2	none
Cn1cc(CCOCc2ccc(Br)cc2)c2ccccc21	none (no result: Neddylation inh, Rin1 Abl inh)
CCCCCc1c(O)nc(SCC(=O)NCC2CCCO2)[nH]c1=O (configuration not stated)	LEDGF integ inh 34 | IN multimer act inactive | TR-FRET interf inactive | LEDGF integ conf inactive
CC(C)N(C(=O)COC(=O)c1cccc(N(C)C)c1)c1ccccc1	none (not shown: Neddylation inh)
O=C(CC1CS(=O)(=O)CC1CC(=O)Oc1ccccc1F)Oc1ccccc1F (configuration not stated)	LEDGF integ inh 24 | IN multimer act inactive | TR-FRET interf inactive | LEDGF integ conf inactive
Cc1ccc(N2C(=O)[C@@H]3[C@H](C2=O)C2c4ccccc4C=CN2[C@@H]3C(=O)c2ccco2)cc1 (some centres not stated)	LEDGF integ inh 13 | IN multimer act inactive | TR-FRET interf inactive | LEDGF integ conf 25
COC(=O)c1c(NC(=O)CN2CCC3(O)CCCCC3C2c2cc(OC)ccc2OC)sc(C)c1C (configuration not stated)	LEDGF integ inh 14.9 | IN multimer act inactive | TR-FRET interf inactive | LEDGF integ conf inactive

Screening data (PubChem BioAssay)
